Compound activity as filed in PubChem BioAssay.
DT40 TDP1 no CPT = qHTS for Inhibitors of human tyrosyl-DNA phosphodiesterase 1 (TDP1): qHTS in cells in absence of CPT; DT40 Tdp1-/- hTDP1 cells, no CPT, ATP luminescence, 48 h; Potency, µM (doses to about 46.2 µM), actives largely listed as inhibitors; hit rate 15% among 420,000; note: nearly all actives have a fitted effect of over 55% in size
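Chicken DT40 Tdp1-/- cells complemented with human TDP1, screened without camptothecin (DMSO vehicle only), 400 cells/well. Compounds pin-transferred, cells incubated at 37 °C for at least 48 hr. Growth read as ATP-dependent luminescence (CellTiter-Glo, 30 min at RT).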
IL-1B inflam inh = blocks inflammasome-driven IL-1 beta release; hit rate 4.7% among 360,000; THP-1 LPS/ATP IL-1B secretion, AlphaLISA, 16 h; stronger effect = lower value; AID 743279; activity change, % at 57.5 µM; in the data active = activity change below about -50%; inconclusive = mostly about -30% to -49%
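Secreted IL-1B measured by AlphaLISA bead assay after 16 h compound exposure of THP-1 cells; compounds (final up to 57.5 uM) added 1 h before LPS (250 ng/mL) and ATP (1.25 mM) stimulation; lower signal means less secretion.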
HT1080 IDH1KD tx = kills HT-1080 cells with IDH1 knockdown; HT-1080 IDH1 knockdown viability, ATP luminescence, 48 h; Potency, µM (series often up to 46.1 µM), most hits filed as cytotoxic; hit rate 2% among 360,000
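HT-1080-IDH1KD cells (IDH1 knocked down), 750/well in RPMI with 5% FBS, treated with compound 48 h at 37 degrees C. Viability by CellTiter-Glo luminescence, normalised to DMSO and no-cell wells; concentration-response curves classed.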
DT40 TDP1 CPT = growth inhibition of DT40 Tdp1-/-;hTDP1 cells with camptothecin (screen for TDP1 inhibitors); hit rate 12% among 420,000; Potency, µM (doses to about 46.2 µM), usual class: inhibitors; chicken DT40 Tdp1-/-;hTDP1 cells + 20 nM CPT, ATP luminescence, 48 h; note: nearly all actives have a fitted effect of over 55% in size
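Cell growth measured by CellTiter-Glo luminescence after a minimum 48 h, 37 C compound exposure with 20 nM CPT in Tdp1-knockout DT40 cells stably expressing hTDP1, seeded 400/well; qHTS titration format.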
HT1080NT lethal = kills 2HG-producing HT-1080-NT fibrosarcoma cells. hit rate 1.6% among 360,000. Potency, µM (series often up to 46.1 µM), usual class: cytotoxic. HT-1080-NT fibrosarcoma viability, CellTiter-Glo ATP luminescence, 48 h;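 note: NT is the 2HG producing partner of a matched IDH1 knockdown line; nearly all actives have a fitted effect of over 55% in size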
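Toxicity toward the 2HG-producing NT line was scored as %Activity, normalised to DMSO and no-cell wells, from CellTiter-Glo luminescence after 48 hours' treatment.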
Each line names hits and unclear results; the compound was inactive in the other large screens; ! = not confirmed by another sample. A selection: hits, their analogues and other compounds. The true share with any hit is near 19%. Unless noted, calls come from the whole dose curve; as a rule, active = well fitted curve in the direction sought with a large enough effect; inconclusive = small, poorly fitted or top-dose-only effect, or another doubt; inactive = no such curve, though single readings can be large; an effect the other way counts as inactive or inconclusive.

C#C[C@]1(O)CC[C@H]2[C@@H]3CCC4=CC(=O)CC[C@]4(C)[C@H]3CC[C@@]21C	none
C[C@@H]1CN([C@H](C)CO)C(=O)CCCn2nncc2CO[C@H]1CN(C)C(=O)Oc1ccccc1	none
COC(=O)[C@H](Cc1ccccc1)N(Cc1ccccc1)S(=O)(=O)N(Cc1ccccc1)[C@@H](Cc1ccccc1)C(=O)OC	DT40 TDP1 no CPT 12µM, DT40 TDP1 CPT 23µM
Cc1c(N=Cc2c(O)n(Cc3ccco3)c(=O)[nH]c2=O)c(=O)n(-c2ccccc2)n1C	none
O=CN1CCCCC1C1CC[C@H]2CCCCN2C1 (some centres not stated)	none (no result: IL-1B inflam inh, HT1080 IDH1KD tx, HT1080NT lethal)
O=c1[nH]c(=O)n(-c2ccc(F)cc2)c(O)c1/C=C1\C=Nc2ccccc21	none
COc1ccc(-c2nc(CN3C(=O)CN=C(c4ccccc4)c4ccccc43)c(C)o2)cc1	DT40 TDP1 no CPT 18.4µM, DT40 TDP1 CPT inconclusive (no result: IL-1B inflam inh, HT1080 IDH1KD tx, HT1080NT lethal)
CCCCc1ccc(NC(=O)c2ccc3c(c2)CCN3S(=O)(=O)CC)cc1	DT40 TDP1 no CPT 3.66µM, DT40 TDP1 CPT 7.31µM (no result: IL-1B inflam inh, HT1080 IDH1KD tx, HT1080NT lethal)
CCOC(=O)[C@]12Cc3ccccc3[C@H]1N(CCC(=O)OC)C(=O)c1cc(OC)ccc12	DT40 TDP1 no CPT inconclusive, IL-1B inflam inh -118, HT1080 IDH1KD tx inconclusive, DT40 TDP1 CPT inconclusive, HT1080NT lethal inconclusive
O=C1CC23c4ccccc4N4C(=O)CC5OCC=C6CN1C2CC6C5C43 (configuration not stated)	DT40 TDP1 no CPT inconclusive
CN1C(=O)C(C)(C2=CCCCC2)C(=O)NC1=S (configuration not stated)	none
COc1ccc(-n2c(O)c(/C=C3\C=Nc4ccc(Br)cc43)c(=O)[nH]c2=O)c(OC)c1	DT40 TDP1 no CPT inconclusive, IL-1B inflam inh -96.4, HT1080 IDH1KD tx inconclusive, DT40 TDP1 CPT inconclusive
Cc1ccc(OC(=O)N(C)C[C@@H]2OCc3cnnn3CCCC(=O)N([C@H](C)CO)C[C@H]2C)cc1	none
O=C(Nc1ccc(Cl)c(C(F)(F)F)c1)[C@@H]1CC=C[C@@H]2CCN(Cc3ccccc3)C(=O)[C@@H]21	DT40 TDP1 no CPT inconclusive, DT40 TDP1 CPT inconclusive
CCC(=O)O[C@](Cc1ccccc1)(c1ccccc1)[C@H](C)CN(C)C	DT40 TDP1 no CPT 38.2µM, DT40 TDP1 CPT 42.8µM (no result: IL-1B inflam inh, HT1080 IDH1KD tx, HT1080NT lethal)
CCOC(=O)c1ccc(NC(=O)c2nc[nH]c2C(=O)NCCNC(=O)c2[nH]cnc2C(=O)Nc2ccc(C(=O)OCC)cc2)cc1	DT40 TDP1 no CPT 3.7µM, DT40 TDP1 CPT 2.9µM
CC1CC(C)CN(C(=O)COC(=O)c2cn(C)c3ccccc23)C1 (configuration not stated)	none
Cc1nccc2c1[nH]c1ccccc12	DT40 TDP1 no CPT 24µM!, DT40 TDP1 CPT inconclusive
COc1ccc(C(c2nnnn2C2CCCCC2)N2CCC3(CC2)C(=O)NCN3c2ccccc2)cc1 (configuration not stated)	DT40 TDP1 no CPT inconclusive, HT1080 IDH1KD tx inconclusive, DT40 TDP1 CPT inconclusive, HT1080NT lethal inconclusive
O=[N+]([O-])c1ccc(NCc2ccccc2)c2nonc12	none
Cc1ccc(-n2c(-c3cccs3)nc3ccccc3c2=O)cc1	DT40 TDP1 no CPT 11.6µM, DT40 TDP1 CPT 9.2µM
CC(c1ccccc1)n1cncc1C(=O)N1CCCC1=O (configuration not stated)	DT40 TDP1 CPT inconclusive
COc1cc(C(=O)NN=Cc2ccc(N(CCCl)CCCl)cc2)cc(OC)c1OC	DT40 TDP1 no CPT inconclusive, HT1080 IDH1KD tx 4.11µM, DT40 TDP1 CPT inconclusive, HT1080NT lethal inconclusive
CCCCCCC(=O)O[C@H]1CC[C@H]2[C@@H]3CC[C@H]4CC(=O)C=C(C)[C@]4(C)[C@H]3CC[C@]12C	DT40 TDP1 no CPT inconclusive (no result: IL-1B inflam inh, HT1080 IDH1KD tx, HT1080NT lethal)
CC(C)(O)[C@@H]1[C@H]2OC(=O)[C@@H]1[C@]1(O)C[C@H]3O[C@]34C(=O)O[C@H]2[C@@]14C (tested in a mixture with another compound)	none (no result: IL-1B inflam inh, HT1080 IDH1KD tx, HT1080NT lethal)
COc1ccc(OC(=O)N(C)C[C@@H]2OCc3ccccc3-c3c(n(C)c4ccccc34)C(=O)N([C@H](C)CO)C[C@@H]2C)cc1	DT40 TDP1 no CPT 23.1µM
COc1ccc2c(c1)NP(=S)(Oc1ccccc1)N2 (configuration not stated)	DT40 TDP1 no CPT 14.6µM, DT40 TDP1 CPT inconclusive
Cc1c(NS(=O)(=O)c2ccccc2)ccc([N+](=O)[O-])c1Cl	DT40 TDP1 no CPT 16µM, HT1080 IDH1KD tx inconclusive, DT40 TDP1 CPT inconclusive, HT1080NT lethal 2.9µM
C[C@@H]1CN([C@H](C)CO)C(=O)c2c(c3ccccc3n2C)-c2ccccc2CO[C@H]1CN(C)Cc1ccc(-c2ccccc2)cc1	DT40 TDP1 no CPT 20.6µM, IL-1B inflam inh inconclusive, HT1080 IDH1KD tx 16.4µM, DT40 TDP1 CPT 18.4µM, HT1080NT lethal 20.6µM
COc1cc2c(cc1O)-c1c(O)c(OC)cc3c1[C@H](C2)N(C)CC3	DT40 TDP1 no CPT inconclusive (no result: IL-1B inflam inh, HT1080 IDH1KD tx, HT1080NT lethal)
O=C(N/N=C/c1c(O)n(C2CCCCC2)c(=S)[nH]c1=O)c1ccccc1	DT40 TDP1 no CPT inconclusive, DT40 TDP1 CPT inconclusive, HT1080NT lethal inconclusive
CN1CN(c2ccccc2)C2(CCN(CCCSc3ccccc3NC(=O)/C=C/c3ccccc3)CC2)C1=O	DT40 TDP1 no CPT inconclusive, IL-1B inflam inh -71, HT1080 IDH1KD tx inconclusive, DT40 TDP1 CPT inconclusive, HT1080NT lethal inconclusive
CCN1C[C@]2(COC)[C@H](O)C[C@H](OC)[C@@]34[C@@H]5C[C@@]6(O)[C@H](OC(=O)c7ccccc7)[C@@H]5[C@@](OC(C)=O)([C@@H]([C@H](OC)[C@H]23)[C@@H]14)[C@@H](O)[C@@H]6OC	none (no result: IL-1B inflam inh, HT1080 IDH1KD tx, HT1080NT lethal)
COP(=O)(OC)C1(O)C(=O)Nc2ccc(Br)cc21 (configuration not stated)	DT40 TDP1 no CPT inconclusive, DT40 TDP1 CPT 16.4µM
C[C@@H]1CN([C@H](C)CO)C(=O)c2c(c3ccccc3n2C)-c2ccccc2CO[C@@H]1CN(C)Cc1ccc(O)cc1	DT40 TDP1 no CPT 14.6µM, IL-1B inflam inh inconclusive, DT40 TDP1 CPT 20.6µM
Cc1nnc(NC(=O)c2cccn(Cc3cccc([N+](=O)[O-])c3)c2=O)s1	none (no result: IL-1B inflam inh, HT1080 IDH1KD tx, HT1080NT lethal)
